Source: PubChem BioAssay (NCATS)
Results filed as inconclusive are left out. Activity calls are given as the source filed them. The call rests on the fitted dose curve; in most records, active means well fitted curve in the direction sought with a large enough effect; inconclusive means small, poorly fitted or top-dose-only effect, or another doubt; inactive means no such curve, though single readings can be large; an effect the other way counts as inactive or inconclusive. Starred links: 1 amine or outer side, 2 acyl side, 3 side chain; linkers in the order of their positions; H or OH if unused. Positions of bridges follow the written chain, without caps; N, C: chain ends. Non-standard residues stand in square brackets, D forms with d. Residues, ends and D or L forms follow the SMILES beside them. Chains are numbered I, II in the order given. Actinocin(9to1) = Cc1c2oc3c(C)ccc(C(=O)[*:1])c3nc-2c(C(=O)[*:2])c(N)c1=O; NMeV = CN[CH](C(=O)O)C(C)C; Sar = CNCC(=O)O

What was measured:
[1] = Quantitative High-Throughput drug screen in 47 multiple myeloma cell lines against the NCATS MIPE library collection: KMM1_JCRB cell viability assay (AID 1918960); further: nearly all actives have a fitted effect of over 30% in size
Outline: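 CellTiter-Glo luminescence after 48 h exposure gives viability, scaled between DMSO-only (100%) and media-only (0%) controls. Library compounds are pinned onto 500 myeloma cells per well, incubated at 37C with 5% CO2.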

[2] = Quantitative High-Throughput drug screen in 47 multiple myeloma cell lines against the NCATS MIPE library collection: Karpas417_ECACC cell viability assay (AID 1918961); details: Karpas417 myeloma viability, CellTiter-Glo ATP luminescence, 48 h; viability (% of DMSO): at 45.8 µM (top of the series)
Outline: (§1)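 Relative luminescence from CellTiter-Glo served as the viability signal, referenced to DMSO-treated (100%) and cell-free medium (0%) controls. Treatment lasted 48 hours at 37C with 500 cells per well.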

[3] = Quantitative High-Throughput drug screen in 47 multiple myeloma cell lines against the NCATS MIPE library collection: KHM11_PLB cell viability assay (AID 1918962); further: nearly all actives have a fitted effect of over 35% in size
Outline: as §1

[4] = Quantitative High-Throughput drug screen in 47 multiple myeloma cell lines against the NCATS MIPE library collection: JIM3_ECACC cell viability assay (AID 1918963; further: nearly all actives have a fitted effect of over 35% in size)
Outline: as §1

[5] = Quantitative High-Throughput drug screen in 47 multiple myeloma cell lines against the NCATS MIPE library collection: JIM1_ECACC cell viability assay (AID 1918964)
Outline: (§2)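 Approved and investigational drugs from MIPE 4.0 were added by pin tool to 500 cells per well. After 48 hours at 37C, ATP-based CellTiter-Glo luminescence indicated remaining viability.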

[6] = Quantitative High-Throughput drug screen in 47 multiple myeloma cell lines against the NCATS MIPE library collection: INA6_PLB cell viability assay (AID 1918965; further: nearly all actives have a fitted effect of over 55% in size)
Outline: as §1

[7] = Quantitative High-Throughput drug screen in 47 multiple myeloma cell lines against the NCATS MIPE library collection: JJN3_DSMZ cell viability assay (AID 1918966; further: nearly all actives have a fitted effect of over 50% in size)
Outline: as §2

[8] = Quantitative High-Throughput drug screen in 47 multiple myeloma cell lines against the NCATS MIPE library collection: H1112_PLB cell viability assay (AID 1918967; further: nearly all actives have a fitted effect of over 30% in size)
Outline: as §2

[9] = Quantitative High-Throughput drug screen in 47 multiple myeloma cell lines against the NCATS MIPE library collection: Karpas25_ECACC cell viability assay (AID 1918968; further: nearly all actives have a fitted effect of over 35% in size)
Outline: as §2

[10] = Quantitative High-Throughput drug screen in 47 multiple myeloma cell lines against the NCATS MIPE library collection: KMS27_JCRB cell viability assay (AID 1918970); details: KMS27 myeloma cells, CellTiter-Glo ATP viability, 48 h; viability (% of DMSO): at 45.8 µM (top of the series); further: nearly all actives have a fitted effect of over 30% in size
Outline: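 KMS27_JCRB myeloma cells, 500 per well, exposed 48 h at 37 C, 5% CO2 to MIPE 4.0 compounds. Viability from ATP by CellTiter-Glo luminescence, normalized to DMSO (100%) and medium-only (0%) wells.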

Measured: Potency
Potency means the concentration at half of the fitted maximal effect.

NC(=O)Nc1cc(-c2ccc(CN3CCOCC3)cc2)sc1C(N)=O
active: [1] 4.18 µM | [2] 0.0833 µM | [3] 0.935 µM | [4] 4.69 µM | [5] 1.48 µM | [6] 1.05 µM | [7] 1.18 µM | [8] 5.26 µM | [9] 1.32 µM

Cn1cc(-c2cnn3c(N)c(Br)c([C@H]4CCCNC4)nc23)cn1
active: [1] 0.372 µM | [2] 0.132 µM | [3] 0.526 µM | [4] 1.87 µM | [5] 0.118 µM | [6] 0.662 µM | [7] 0.59 µM | [9] 0.662 µM | [10] 1.48 µM

Nc1ncn([C@@H]2O[C@H](CO)[C@@H](O)[C@@H]2O)c(=O)n1
active: [1] 1.18 µM | [2] 9.35 µM | [3] 14.8 µM | [4] 4.69 µM | [5] 1.48 µM | [6] 1.18 µM | [7] 11.8 µM | [9] 3.32 µM | [10] 9.35 µM

COc1ccc(S(=O)(=O)Nc2cc(-c3c(O)ccc4ccccc34)c(O)c3ccccc23)cc1
active: [1] 8.33 µM | [2] 1.66 µM | [3] 14.8 µM | [4] 9.35 µM | [5] 3.32 µM | [6] 2.96 µM | [7] 8.33 µM | [8] 9.35 µM | [9] 5.26 µM | [10] 14.8 µM

CC(=O)[C@]1(O)Cc2c(O)c3c(c(O)c2[C@@H](O[C@H]2C[C@H](N)[C@@H](O)[C@H](C)O2)C1)C(=O)c1ccccc1C3=O
active: [1] 2.35 µM | [2] 2.35 µM | [3] 0.296 µM | [4] 0.264 µM | [5] 1.18 µM | [6] 0.0935 µM | [7] 0.209 µM | [8] 0.187 µM | [9] 0.148 µM | [10] 1.18 µM

O=C(Nc1ccc(Oc2ccnc3[nH]ccc23)c(F)c1)c1cccn(-c2ccc(F)cc2)c1=O
active: [1] 2.64 µM | [2] 0.0047 µM

C[C@H](NCc1ccc(OCc2cccc(F)c2)cc1)C(N)=O
active: [1] 6.62 µM | [2] 2.64 µM | [3] 1.48 µM | [4] 2.96 µM | [5] 3.72 µM | [6] 1.32 µM | [7] 8.33 µM | [8] 5.9 µM | [9] 2.35 µM | [10] 1.66 µM

CCc1cnn2c(NCc3ccc[n+]([O-])c3)cc(N3CCCC[C@@H]3CCO)nc12
active: [1] 0.0148 µM | [2] 0.0209 µM | [3] 0.0187 µM | [4] 0.0264 µM | [5] 0.0148 µM | [6] 0.0235 µM | [8] 0.0264 µM | [9] 0.0332 µM | [10] 0.0187 µM

COc1cc(CCc2cc(NC(=O)c3ccc(N4C[C@@H](C)N[C@@H](C)C4)cc3)n[nH]2)cc(OC)c1
active: [1] 18.7 µM | [2] 2.35 µM | [3] 9.35 µM | [4] 14.8 µM | [5] 2.35 µM | [6] 9.35 µM | [9] 16.6 µM | [10] 18.7 µM

CC(C=CC(=O)NO)=C[C@@H](C)C(=O)c1ccc(N(C)C)cc1
active: [1] 0.209 µM | [2] 0.105 µM | [3] 0.372 µM | [4] 0.743 µM | [5] 0.296 µM | [6] 0.0833 µM | [7] 0.187 µM | [9] 0.264 µM | [10] 0.264 µM

Cc1c2oc3c(C)ccc(C(=O)NC4C(=O)NC(C(C)C)C(=O)N5CCCC5C(=O)N(C)CC(=O)N(C)C(C(C)C)C(=O)OC4C)c3nc-2c(C(=O)NC2C(=O)NC(C(C)C)C(=O)N3CCCC3C(=O)N(C)CC(=O)N(C)C(C(C)C)C(=O)OC2C)c(N)c1=O (stereo unspecified) (I: TVP[Sar][NMeV] / II: TVP[Sar][NMeV]; ester I:1-I:C, II:1-II:C; linker I:N-II:N via Actinocin(9to1); configuration not given here)
inactive: all assays above

CC(=O)ON=C1C(c2c(O)[nH]c3cc(Br)ccc23)=Nc2ccccc21
active: [1] 5.9 µM | [2] 5.26 µM | [3] 13.2 µM | [4] 2.96 µM | [5] 3.72 µM | [6] 0.935 µM | [7] 20.9 µM | [9] 2.64 µM | [10] 6.62 µM

COc1cccc2c1C(=O)c1c(O)c3c(c(O)c1C2=O)C[C@@](O)(C(C)=O)C[C@H]3O[C@H]1C[C@H](N)[C@H](O)[C@H](C)O1
active: [1] 0.0743 µM | [2] 0.0469 µM | [3] 0.235 µM | [4] 0.0935 µM | [5] 0.0743 µM | [6] 0.0332 µM | [7] 0.105 µM | [8] 0.209 µM | [9] 0.0372 µM | [10] 0.0372 µM

CC(=O)NCC(=O)N1[C@H]2CC[C@H]1c1cc(Nc3ncc(C(F)(F)F)c(NC4CCC4)n3)ccc12
active: [1] 3.72 µM | [2] 0.118 µM | [3] 0.526 µM | [4] 1.18 µM | [5] 0.332 µM | [6] 0.935 µM | [7] 2.64 µM | [8] 16.6 µM | [9] 1.87 µM | [10] 0.166 µM

COc1cc(C(=O)NC2CCN(C)CC2)ccc1Nc1ncc2c(n1)N(C1CCCC1)CCC(=O)N2C(C)C
active: [1] 16.6 µM | [2] 13.2 µM | [3] 14.8 µM | [4] 20.9 µM | [5] 5.9 µM | [6] 3.72 µM | [7] 8.33 µM | [8] 23.5 µM | [9] 20.9 µM | [10] 5.9 µM

CC(C)(O)Cn1c(NC(=O)c2ccc(-c3cn[nH]c3)s2)nc2cc(CN3CCOCC3)ccc21
active: [1] 0.743 µM | [2] 0.118 µM | [3] 0.296 µM | [4] 1.32 µM | [5] 0.418 µM | [6] 0.833 µM | [7] 1.32 µM | [8] 2.64 µM | [9] 0.935 µM | [10] 0.372 µM

Cc1ccc2nc(NCCN)c3ncc(C)n3c2c1
active: [1] 7.43 µM | [2] 8.33 µM | [3] 2.64 µM | [4] 8.33 µM | [5] 3.32 µM | [6] 5.9 µM | [7] 1.66 µM | [8] 4.69 µM | [9] 9.35 µM | [10] 6.62 µM

Cn1cnc(=N)c2[nH]cnc21
active: [1] 0.132 µM | [2] 0.0235 µM | [3] 0.372 µM | [4] 1.05 µM | [5] 0.0935 µM | [6] 0.0469 µM | [8] 0.235 µM | [9] 0.0743 µM | [10] 0.059 µM

CCNC(=O)c1cc2c(-c3cc(OCCN4CCCC4)c(Cl)cc3Cl)nc(N)nc2s1
active: [1] 0.59 µM | [2] 0.59 µM | [3] 0.59 µM | [4] 0.935 µM | [5] 0.469 µM | [6] 0.59 µM | [7] 2.35 µM | [9] 0.833 µM | [10] 1.18 µM

Nc1nc(N)c2nc(-c3cccc(O)c3)c(-c3cccc(O)c3)nc2n1
active: [1] 3.72 µM | [2] 1.32 µM | [3] 3.32 µM | [4] 9.35 µM | [5] 1.87 µM | [6] 2.35 µM | [9] 4.69 µM | [10] 4.18 µM

C[C@@H](Oc1ccc2[nH]nc(C=Cc3cnn(CCO)c3)c2c1)c1c(Cl)cncc1Cl
active: [3] 1.87 µM | [4] 0.372 µM | [6] 0.0935 µM | [8] 6.62 µM | [9] 0.743 µM
inactive: [1] | [2] | [5] | [10]

C#C[C@]1(O)CC[C@@H]2[C@@H]3CCC4=CC(=O)CC[C@@H]4[C@H]3CC[C@@]21CC
not listed: [7] | [9]
inactive: all other assays above

CC(C)N1[N]C(=C2C=c3cc(O)ccc3=N2)c2c(N)ncnc21
active: [1] 0.296 µM | [2] 0.0332 µM | [3] 0.0833 µM | [4] 0.264 µM | [6] 1.18 µM | [8] 4.18 µM | [9] 0.235 µM | [10] 0.209 µM

CCc1c(O)cc(O)c(C(=O)c2ccc(OCCN3CCOCC3)c(OC)c2)c1CC(=O)N(CCOC)CCOC
inactive: [2]
active: [1] 0.935 µM | [3] 0.469 µM | [4] 0.833 µM | [6] 0.59 µM | [7] 0.935 µM | [8] 14.8 µM | [9] 0.526 µM

CN(C)c1ccc(C(=O)NCCCCCCC(=O)NO)cc1
active: [1] 0.105 µM | [2] 0.132 µM | [3] 1.66 µM | [4] 2.96 µM | [5] 0.0935 µM | [6] 0.166 µM | [8] 1.87 µM | [9] 0.469 µM | [10] 0.0662 µM

Cn1c(Nc2ccc(C(F)(F)F)cc2)nc2cc(Oc3ccnc(-c4ncc(C(F)(F)F)[nH]4)c3)ccc21
active: [1] 16.6 µM | [2] 4.18 µM | [3] 18.7 µM | [4] 18.7 µM | [5] 9.35 µM | [6] 20.9 µM | [8] 8.33 µM | [9] 3.72 µM | [10] 14.8 µM
